# Source: ChEMBL document CHEMBL1156829
# In all, about 5,400 compounds were measured (“IFI”: median about 2, highest 2% from about 22 on). Shown is part of a subset that was picked to be rich in the highest values.
# Assay: NOVARTIS: Inhibition Frequency Index (IFI) - the number of HTS assays where a compound showed > 50% inhibition/induction, expressed as a percentage of the number of assays in which the compound was tested.
# Type: functional
row,Structure (SMILES),IFI [%]
1,Cc1c2ccccc2c(C)c2ccccc12,3.76
2,Cn1ncnc2c(=O)n(C)c(=O)nc1-2,26.7
3,Cc1onc(O)c1CC(N)C(=O)O (stereo not given),0
4,CC(=O)OC1(C)CC(C)C(=O)C(C(O)CC2CC(=O)NC(=O)C2)C1 (stereo not given),22.6
5,CC=C[C@H]1O[C@@](O)([C@@H](C)C(O)C(C)[C@H]2OC(=O)C(OC)=CC(C)=C[C@@H](C)[C@@H](O)[C@@H](C)[C@@H](O)C(C)CC(C)=CC=C[C@@H]2OC)C[C@@H](O[C@H]2C[C@@H](O)[C@H](OC(N)=O)[C@@H](C)O2)[C@@H]1C (stereo not given in full),15.5
6,O=C1CN=C(c2ccccc2Cl)c2cc(Cl)ccc2N1Cc1cccc([N+](=O)[O-])c1,1.92
7,Clc1cccc(CNC2CCN(CCc3ccccc3)CC2)c1,0.781
8,CC1OC(=O)C(C(C)C)NC(=O)C(C(C)C)OC(=O)C(C(C)C)NC(=O)C(C)OC(=O)C(C(C)C)NC(=O)C(C(C)C)OC(=O)C(C(C)C)NC(=O)C(C)OC(=O)C(C(C)C)NC(=O)C(C(C)C)OC(=O)C(C(C)C)NC1=O (stereo not given),27.7
9,CC1(C)CN=C(NCc2ccccc2Cl)S1,0
10,CC=C[C@H]1O[C@@](O)([C@H](C)C(O)C(C)[C@@H]2OC(=O)C(OC)=CC(C)=C[C@H](C)[C@H](O)[C@H](CC)[C@H](O)C(C)CC(C)=CC=C[C@H]2OC)C[C@@H](O[C@@H]2C[C@H](O)[C@@H](OC(N)=O)[C@H](C)O2)[C@@H]1C (stereo not given in full),15
11,COc1cc2c3c(c4cc(OC)c(OC)cc4c2cc1OC)CN1CCC[C@@H]1C3,5.26
12,CC(=O)O[C@]1(C(C)=O)CCC2C3C=CC4=CC(=O)CC[C@]4(C)C3CC[C@@]21C (stereo not given in full),2.33
13,C=C[C@H]1CN2CC[C@H]1C[C@H]2[C@H](OC(=O)CC)c1ccnc2ccccc12,1.87
14,CO[C@H]1[C@H](C)[C@@H]([C@H]2CC[C@H]([C@@H]3CC[C@H]([C@@]4(C)O[C@]5(O[C@H](C[C@@H]6O[C@](O)([C@@H](C)C(=O)O)[C@@H](C)[C@H](O[C@H]7CC[C@H](OC)[C@@H](C)O7)[C@@]6(C)OC)C[C@@H](OC)[C@H]5C)[C@H](C)[C@H]4OC)O3)O2)O[C@](C)(O)[C@@H]1C,15.5
15,COc1ccc(C=NNc2ccnc3cc(Cl)ccc23)cc1,4.8
16,Nc1ccc(C(=O)NN=Cc2cccc([N+](=O)[O-])c2)cc1,0
17,C=C[C@H]1CN2CC[C@H]1C[C@@H]2[C@@H](OC(=O)C(C)C)c1ccnc2ccccc12,1.67
18,C=C[C@H]1CN2CC[C@H]1C[C@H]2[C@H](OC(C)=O)c1ccnc2ccccc12,1.89

row,Structure (SMILES),IFI [%]
1,C[C@@H]1C[C@@H](C)C(=O)[C@@H](C(O)CC2CC(=O)NC(=O)C2)C1 (stereo not given in full),23.4
2,COc1ccc(Cn2cccc(C(=O)Nc3ccc(OC)cc3)c2=O)cc1,5.26
3,O=C(NNC(=O)c1csnn1)c1ccc(Cl)cc1,1
4,C=CC(C)(CCC=C(C)C)c1ccc2c3c(c[nH]c13)CC(CO)NC(=O)C(C(C)C)N2C (stereo not given),11.3
5,Cc1n(-c2ccccc2)c2c([n+]1C)C(=O)c1ccccc1C2=O,33.3
6,C=CC1CN2CCC1CC2C(OC(=O)c1ccco1)c1ccnc2ccccc12 (stereo not given),0
7,CC1=CC[C@@H](/C(C)=C/c2csc(C)n2)OC(=O)C[C@H](O)C(C)(C)C(=O)[C@H](C)[C@@H](O)[C@@H](C)CCC1,5.66
8,CCN1C(=O)N(CC(N)=O)C(=O)C12CCN(Cc1ccc(N(C)c3ccccc3)cc1)CC2,3.85
9,CCC1CC2CCC(O2)C(C)C(=O)OC(C)CC2CCC(O2)C(C)C(=O)OC(CC)CC2CCC(O2)C(C)C(=O)OC(C)CC2CCC(O2)C(C)C(=O)O1 (stereo not given),24.1
10,O=C(Nc1ccc(Oc2ccc(OC(F)(F)F)cc2)cc1)C1CC1,1.57
11,O=C(NNC(=O)c1csnn1)c1ccc(C(F)(F)F)cc1,3
12,O=C(NNc1cccc(F)n1)C(F)(F)F,1.25
13,COc1ccc(C(Cc2ccccc2)NC2CN3CCC2CC3)cc1 (stereo not given),0
14,C=CC1CN2CCC1CC2[C@H](c1ccnc2ccccc12)S(=O)(=O)O (stereo not given in full),0
15,c1ccc(-c2nn(-c3ccccc3)[n+](-c3ccccc3)n2)cc1,11.2
16,CCN1C(=Cc2sc3ccccc3[n+]2CC)[Se]c2ccccc21,22.6
17,COc1cc(CN2CC3CC(C2)c2cccc(=O)n2C3)ccc1O (stereo not given),0
